Measured values from PubChem BioAssay (NCI).
Compounds without any hit were thinned out: in the full panel of roughly 83,000, 20% have a hit.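 Plates (96-well) were seeded with cells, treated with compound at one concentration, and incubated for 48 hours before percent growth was determined.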 Active and inactive are the calls of the source. The calls were made as follows: active = growth percent below 10; inactive = the rest.

These compounds were tested on NCI-H322M lung (assay: NCI-60 one-dose screen, 48 h (100 = growth as untreated, 0 = no growth, -100 = all killed)). Details: 10 µM unless noted.
For `COc1cccc2cc(-c3nc(C4CCC(C(=O)O)CC4)n4ncnc(N)c34)[nH]c12` (centres undefined), the growth was 9.76% (active). In the case of `CNC(=O)c1cc(Oc2ccc3nc(NC(=O)Nc4ccc(Cl)c(C(F)(F)F)c4)sc3c2)ccn1`, the growth is reported as 23.7% (inactive). For `C[C@@H](Oc1cc(-n2cnc3ccc(CN4CCN(C)CC4)cc32)sc1C(N)=O)c1ccccc1C(F)(F)F`, the growth was 63.8% (inactive). `Oc1ccc(C(c2ccc(O)cc2)C(Cl)(Cl)Cl)cc1` was tested, and the growth was 98.2% (inactive). `C[C@H](NC(=O)c1c(N)nn2cccnc12)c1cc2cccc(C#Cc3cnn(C)c3)c2c(=O)n1-c1ccccc1` was tested, and the growth was 53.6% (inactive). `COc1cc(CCc2cc(NC(=O)c3ccc(N4C[C@@H](C)N[C@@H](C)C4)cc3)n[nH]2)cc(OC)c1` was tested, and the growth was 22.7% (inactive). `CNC(=O)CN1CCC(Oc2cc3c(Nc4cccc(Cl)c4F)ncnc3cc2OC)CC1` was tested, and the growth was -5.06% (active). With `Cc1oc2c(C(=O)N/N=C\c3ccc(O)cc3O)c[nH]c2c1C` the growth was 26.3% (inactive). In the case of `CCCCCc1ccc(C)cc1OC(=O)CCl`, the growth is reported as 97.3% (inactive). In the case of `COc1cc2ncnc(Oc3cccc(NC(=O)Nc4cc(C(C)(C)C(F)(F)F)on4)c3)c2cc1OC`, the growth is reported as 1.62% (active). With `COc1cc(Nc2ncc3c(n2)-c2ccc(Cl)cc2C(c2c(F)cccc2OC)=NC3)ccc1C(=O)O` the growth was 90.4% (inactive). For `CC[C@H](Nc1ncnc2nc[nH]c12)c1nc2cccc(F)c2c(=O)n1-c1ccccc1`, the growth was 42.9% (inactive). `CN1CCN(CCOc2cc(OC3CCOCC3)c3c(Nc4c(Cl)ccc5c4OCO5)ncnc3c2)CC1` was tested, and the growth was 2.76% (active). `Nc1nc(Nc2ccccc2)c(C=Nc2ccccc2)c(=O)[nH]1` was tested, and the growth was 93.3% (inactive). For `CNC(=O)c1cc(Oc2cccc3nc(Nc4ccc(Oc5ccccc5)cc4)ccc23)ccn1`, the growth was 99.9% (inactive). For `CN1CC[C@@H](c2c(O)cc(O)c3c(=O)cc(-c4ccccc4Cl)oc23)[C@@H]1CO`, the growth was -1.67% (active). In the case of `Cc1[nH]n(C(N)=S)c(=O)c1N=Nc1ccc(S(=O)(=O)Nc2ccncn2)cc1`, the growth is reported as 128% (inactive). For `COCCN1CCN(Cc2ccc(-c3n[nH]c4c3C(=O)c3c(NC(=O)NN5CCOCC5)cccc3-4)cc2)CC1`, the growth was -13.1% (active). `CN(c1ncccc1CNc1nc(Nc2ccc3c(c2)CC(=O)N3)ncc1C(F)(F)F)S(C)(=O)=O` was tested, and the growth was -11.3% (active). With `COc1cc(N2CCC(N3CCN(C)CC3)CC2)ccc1Nc1ncnc(Nc2ccccc2S(=O)(=O)C(C)C)n1` the growth was 109% (inactive). For `O=C(COc1ccc(/C=C2\Cc3ccc(Cl)cc3C2=O)cc1)Nc1nccs1`, the growth was 118% (inactive). `O=C(c1ccc(/C=C/c2n[nH]c3ccccc23)cc1)N1CCNCC1` was tested, and the growth was 33.5% (inactive). `O=C(O)C1(Cc2cccc(Nc3nccs3)n2)CCC(Oc2cccc(Cl)c2F)CC1` (centres undefined) was tested, and the growth was 76.4% (inactive). For `Cc1cc(O)cc(-c2c(-c3ccnc(-c4cccnc4)c3)cnn2C)c1`, the growth was 66.6% (inactive). `Cc1c(CN2CCN(C(=O)[C@H](C)O)CC2)sc2c(N3CCOCC3)nc(-c3cnc(N)nc3)nc12` was tested, and the growth was -26.1% (active). `CN1CCN(c2ccc(C(=O)Nc3n[nH]c4ccc(Cc5cc(F)cc(F)c5)cc34)c(NC3CCOCC3)c2)CC1` was tested, and the growth was 33.8% (inactive). For `C#Cc1cccc(Nc2ncnc3cc(OCCOC)c(OCCOC)cc23)c1`, the growth was 0.463% (active). For `COc1ccc(Nc2ncccc2NC(=O)c2cn(Cc3cccc(Oc4ccccc4)c3)nn2)cc1`, the growth was 82.9% (inactive). With `O=C1NC(=O)[C@@H](c2cn3c4c(cccc24)CCC3)[C@@H]1c1c[nH]c2ccccc12` the growth was 41.9% (inactive). With `Cc1cc(-c2cc(O)ccc2Cl)cc2nnc(Nc3ccc(OCCN4CCCC4)cc3)nc12` the growth was -94.4% (active). In the case of `C=CCN(/C=C1/C(=O)O[C@H](COC)[C@@]2(C)C1=C(O)C(=O)C1=C2[C@H](OC(C)=O)C[C@]2(C)C(=O)CC[C@@H]12)CC=C`, the growth is reported as -15.1% (active). In the case of `CNC(=O)c1nn(C)c2c1C(C)(C)Cc1cnc(Nc3ccc(N4CCN(C)CC4)cc3)nc1-2`, the growth is reported as 15.1% (inactive). For `CC(C)Nc1cc(-c2c[nH]c(C(=O)N[C@H](CO)c3cccc(Cl)c3)c2)c(Cl)cn1`, the growth was 17.5% (inactive). For `COc1ccc(Cc2cc(-c3ccccc3C)n[nH]c2=O)cc1`, the growth was 129% (inactive). `CC(C)[C@@H]1CC[C@@H]2[C@@H]1[C@H](OC(=O)/C=C/c1ccccc1)[C@]1(C(C)C)C[C@@H](OC(=O)CO)[C@@]2(C)O1` was tested, and the growth was 105% (inactive). In the case of `Cc1ncc(-c2ccnc(Nc3ccc(S(C)(=O)=O)cc3)n2)n1C(C)C`, the growth is reported as -10.8% (active). With `C/C=C/C=N/NC(=S)Nc1ccccc1` the growth was 90.6% (inactive). With `Cc1nn(-c2ccccc2)c2c1N=c1s/c(=C\c3cn(-c4ccccc4)nc3-c3ccc(Cl)cc3)c(=O)n1C(C)N2` (centres undefined) the growth was 113% (inactive). In the case of `COc1cc2c(cc1OCCCN1Cc3ccc(OCCCCC(=O)N4CCC(CCN5CCCC5)CC4)cc3C1)N=C(N)C21CCCC1`, the growth is reported as 107% (inactive).
